AC50 and outcome data for 16 compounds are collected here from PubChem BioAssay (EPA / NIEHS).

Holding throughout (conditions): mRNA level, 48 h; actives raise or lower the signal
Read-out in assay [1]: Cytochrome P450 2C19 (Homo sapiens) (UniProt P33261)
In words: LTEA_HepaRG_CYP2C19: Life Technologies and Expression Analysis (LTEA) Assay for CYP2C19 using HepaRG (AID 2283482). The method, boiled down:
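HepaRG, 48 h chemical exposure, 8-pt half-log series from 100 uM in 0.5% DMSO, duplicates. Readout: CYP2C19 mRNA by TaqMan qRT-PCR, housekeeping-normalized. Bidirectional fit vs DMSO baseline; phenobarbital 1mM as induction control.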

Read-out in another assay: CYP2C8 (gene 1558)
In words: LTEA_HepaRG_CYP2C8: Life Technologies and Expression Analysis (LTEA) Assay for CYP2C8 using HepaRG (AID 2283483). The method, boiled down: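 Differentiated human HepaRG cells were exposed for 48 h in serum-free induction medium to eight half-log concentrations up to 100 uM in 0.5% DMSO, in duplicate. CYP2C8 mRNA was measured by TaqMan qRT-PCR, normalized to ACTB, GAPDH and POLR2A, and fitted bidirectionally against DMSO.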

Read-out in another assay: CYP2C9 (gene 1559)
In words: LTEA_HepaRG_CYP2C9: Life Technologies and Expression Analysis (LTEA) Assay for CYP2C9 using HepaRG (AID 2283484). The method, boiled down: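 Differentiated human HepaRG cells were exposed 48 h in serum-free induction medium to eight half-log concentrations up to 100 uM in 0.5% DMSO. CYP2C9 mRNA was measured by qRT-PCR, normalized to ACTB, GAPDH and POLR2A, and fitted bidirectionally against DMSO.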

Read-out in another assay: CYP2E1 (gene 1571)
In words: LTEA_HepaRG_CYP2E1: Life Technologies and Expression Analysis (LTEA) Assay for CYP2E1 using HepaRG (AID 2283485). The gist of the method:
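HepaRG cells in serum-free induction medium exposed 48 h to test chemicals, 8 half-log concentrations up to 100 uM in 0.5% DMSO, duplicate. CYP2E1 mRNA by qRT-PCR, normalized to ACTB, GAPDH, POLR2A; bidirectional fit versus DMSO.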

Read-out in assay [2]: Cytochrome P450 3A4 (Homo sapiens) (UniProt P08684)
Kind of assay: LTEA_HepaRG_CYP3A4: Life Technologies and Expression Analysis (LTEA) Assay for CYP3A4 using HepaRG (AID 2283487). The gist of the method: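 Differentiated HepaRG cells, plated 48 h, then dosed 48 h in serum-free induction medium with 0.5% DMSO, 8 half-log concentrations up to 100 uM, duplicate. CYP3A4 mRNA by qRT-PCR, normalized to ACTB/GAPDH/POLR2A; bidirectional fit versus DMSO.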

Read-out in assay [3]: DNA damage-inducible transcript 3 (DDIT3), DDIT3 (gene 1649)
In words: LTEA_HepaRG_DDIT3: Life Technologies and Expression Analysis (LTEA) Assay for DNA damage-inducible transcript 3 (DDIT3) using HepaRG (AID 2283488). The gist of the method:
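Differentiated human HepaRG cells in serum-free induction medium were exposed in duplicate for 48 h to 8 concentrations (top 100 uM, half-log steps, 0.5% DMSO). DDIT3 mRNA measured by TaqMan qRT-PCR, normalized to ACTB/GAPDH/POLR2A; bidirectional fit versus DMSO.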

Read-out in assay [4]: Early growth response protein 1 (EGR1) transcription factor, EGR1 (gene 1958)
Kind of assay: LTEA_HepaRG_EGR1: Life Technologies and Expression Analysis (LTEA) Assay for Early growth response protein 1 (EGR1) transcription factor using HepaRG (AID 2283490). The gist of the method: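 Differentiated human HepaRG cells in serum-free induction medium were exposed in duplicate for 48 h to eight concentrations (top 100 uM, half-log steps) in 0.5% DMSO. EGR1 mRNA was quantified by qRT-PCR, normalized to ACTB, GAPDH and POLR2A, and fitted bidirectionally versus DMSO.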

Read-out in assay [5]: Ezrin (EZR), EZR (gene 7430)
Kind of assay: LTEA_HepaRG_EZR: Life Technologies and Expression Analysis (LTEA) Assay for Ezrin (EZR) using HepaRG (AID 2283491). The method, boiled down:
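EZR transcript levels came from Fluidigm qRT-PCR and were normalized to three housekeeping genes after 48 h chemical exposure of HepaRG cells. Dosing used an 8-point half-log series with a 100 uM top concentration in 0.5% DMSO, tested in duplicate; both directions were fitted versus vehicle.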

Read-out in a further assay: CYP3A5 (gene 1577)
In words: LTEA_HepaRG_CYP3A5: Life Technologies and Expression Analysis (LTEA) Assay for CYP3A5 using HepaRG (AID 2283493). The method, boiled down: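 Differentiated HepaRG cells in serum-free induction medium were dosed 48 h with test chemicals (8-point half-log series, top 100 uM, 0.5% DMSO, duplicate). CYP3A5 mRNA measured by qRT-PCR, normalized to ACTB, GAPDH, POLR2A; bidirectional fit versus DMSO.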

Read-out in assay [6]: Fatty Acid-Binding Protein 1 (FABP1), FABP1 (gene 2168)
Kind of assay: LTEA_HepaRG_FABP1: Life Technologies and Expression Analysis (LTEA) Assay for Fatty Acid-Binding Protein 1 (FABP1) using HepaRG (AID 2283494). The gist of the method: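 Differentiated human HepaRG cells were exposed in duplicate for 48 h in serum-free induction medium to 8-point half-log concentration series topping at 100 uM in 0.5% DMSO. FABP1 mRNA measured by TaqMan qRT-PCR, normalized to ACTB/GAPDH/POLR2A; bidirectional fit versus DMSO.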

Calls of active or inactive are those of the source. Rule for the calls: active = hit-call score of the fitted dose curve at least 0.9, where 1 is the maximum; inactive = score below 0.9.

Cytochrome P450 2C19 (Homo sapiens), sequence (P33261 whole entry, looked up): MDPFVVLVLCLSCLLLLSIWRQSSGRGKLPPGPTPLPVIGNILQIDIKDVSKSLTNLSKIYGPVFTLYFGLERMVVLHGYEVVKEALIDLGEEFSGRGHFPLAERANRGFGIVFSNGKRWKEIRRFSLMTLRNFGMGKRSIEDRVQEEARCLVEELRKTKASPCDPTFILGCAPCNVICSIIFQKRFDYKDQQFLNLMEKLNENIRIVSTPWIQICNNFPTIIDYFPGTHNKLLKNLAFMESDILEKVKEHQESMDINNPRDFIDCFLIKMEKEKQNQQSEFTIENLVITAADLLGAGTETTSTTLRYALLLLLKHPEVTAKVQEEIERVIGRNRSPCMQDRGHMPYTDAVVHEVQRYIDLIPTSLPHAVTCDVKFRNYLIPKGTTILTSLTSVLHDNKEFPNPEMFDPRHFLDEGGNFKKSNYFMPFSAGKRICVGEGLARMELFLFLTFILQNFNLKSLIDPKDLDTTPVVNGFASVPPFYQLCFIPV
Cytochrome P450 3A4 (Homo sapiens), sequence (P08684 whole entry, looked up): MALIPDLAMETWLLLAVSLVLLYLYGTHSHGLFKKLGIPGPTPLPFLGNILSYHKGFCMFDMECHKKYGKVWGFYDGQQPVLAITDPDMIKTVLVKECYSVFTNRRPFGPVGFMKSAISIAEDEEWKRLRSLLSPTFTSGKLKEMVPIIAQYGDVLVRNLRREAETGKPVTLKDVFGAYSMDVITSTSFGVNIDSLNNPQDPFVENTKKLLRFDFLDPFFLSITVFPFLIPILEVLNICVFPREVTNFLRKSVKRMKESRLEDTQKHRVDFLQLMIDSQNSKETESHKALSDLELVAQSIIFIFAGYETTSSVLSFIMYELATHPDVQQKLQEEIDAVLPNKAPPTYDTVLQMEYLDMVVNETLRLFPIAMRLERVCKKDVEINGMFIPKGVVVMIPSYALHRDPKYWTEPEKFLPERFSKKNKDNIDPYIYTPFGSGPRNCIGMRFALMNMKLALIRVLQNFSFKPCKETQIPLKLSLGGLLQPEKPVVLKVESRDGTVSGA

A word on the AC50: it is the concentration giving half of the maximal activity seen. Take `CCN1CCC2(CC1)COc1cc3c(cc12)N(C(=O)c1ccc(-c2ccc(-c4nnc(C)o4)cc2C)cc1)CC3`: the concentration at half-maximal activity (AC50) in assay [1] was 21.9 µM (active); with CYP2C9 (gene 1559), 21.4 µM (active); with CYP2E1 (gene 1571), 17.7 µM (active); in assay [2], 28 µM (active); in assay [3], 11.6 µM (active); in [4], 11.9 µM (active). Further, the AC50 with CYP3A5 (gene 1577) was 16 µM (active); in [6] it was 21.9 µM (active). For the same compound, the compound was called inactive (with CYP2C8 (gene 1558); in assay [5]).
For `ClC1(Cl)C2(Cl)C3(Cl)C4(Cl)C(Cl)(Cl)C5(Cl)C3(Cl)C1(Cl)C5(Cl)C24Cl` (centres undefined), the AC50 in assay [1] was 3.41 µM (active); with CYP2E1 (gene 1571), 4.06 µM (active); in [2], 4.01 µM (active); in assay [6], 3.49 µM (active). For the same compound, the call (in the assay with CYP2C8 (gene 1558); with CYP2C9 (gene 1559); in assay [3]; in assay [4]; in assay [5]; with CYP3A5 (gene 1577)) was inactive.
On to `O=C(Nc1ccc2[nH]ccc2c1)c1cc2cc(F)ccc2n1Cc1cccc(F)c1`, for which the AC50 was 73.6 µM (active) in assay [1]; 27 µM (active) with CYP2C8 (gene 1558); 35.7 µM (active) with CYP2C9 (gene 1559); 21.9 µM (active) with CYP2E1 (gene 1571); 83.5 µM (active) in [2]; 18 µM (active) in assay [3]. Further, the AC50 was 9.92 µM (active) in [5], 92.9 µM (active) with CYP3A5 (gene 1577) and 23.9 µM (active) in assay [6]. For the same compound, the compound was called inactive in assay [4].
On to `CCOP(=S)(OCC)Oc1nc(Cl)c(Cl)cc1Cl`, for which the AC50 is 23.8 µM (active) in assay [1], 50 µM (active) with CYP2E1 (gene 1571), 37.2 µM (active) in assay [2] and 50 µM (active) in assay [6]. The outcome (with CYP2C8 (gene 1558); in the assay with CYP2C9 (gene 1559); in assay [3]; in assay [4]; in assay [5]; in the assay with CYP3A5 (gene 1577)) was inactive.
Consider `ClCC(Cl)CCl`, for which the compound was called inactive (in assay [1]; with CYP2C8 (gene 1558); with CYP2C9 (gene 1559); with CYP2E1 (gene 1571); in assay [2]; in assay [3]). For the same compound, the result (in [4]; in [5]; in the assay with CYP3A5 (gene 1577); in [6]) was inactive.
For `CN(C)N=O`, the compound was classed as inactive (in assay [1]; with CYP2C8 (gene 1558); with CYP2C9 (gene 1559); in the assay with CYP2E1 (gene 1571); in assay [2]; in assay [3]). The compound was classed as inactive (in assay [4]; in assay [5]; in the assay with CYP3A5 (gene 1577); in [6]).
Take `C[C@]12CCC(=O)C[C@@H]1CC[C@@H]1[C@@H]2CC[C@]2(C)[C@@H](O)CC[C@@H]12`: the AC50 was 23.6 µM (active) in assay [1] and 50 µM (active) with CYP2E1 (gene 1571). For the same compound, the result (with CYP2C8 (gene 1558); with CYP2C9 (gene 1559); in assay [2]; in assay [3]; in [4]; in assay [5]) was inactive. Moreover, the compound was called inactive (with CYP3A5 (gene 1577); in [6]).
For the compound `O=[N+]([O-])c1ccc(O)c([N+](=O)[O-])c1`, the AC50 in assay [1] was 19.5 µM (active); with CYP2C8 (gene 1558), 40.1 µM (active); with CYP2C9 (gene 1559), 21.8 µM (active); with CYP2E1 (gene 1571) it was 20.5 µM (active); in [2], 22.2 µM (active); in [3], 89.7 µM (active). The AC50 in assay [4] was 12.5 µM (active); with CYP3A5 (gene 1577), 10.6 µM (active); in assay [6] it was 18.7 µM (active). For the same compound, the compound was classed as inactive in [5].
Turning to `CC(C)(OO)c1ccccc1`, the compound was classed as inactive (in assay [1]; in the assay with CYP2C8 (gene 1558); in the assay with CYP2C9 (gene 1559); with CYP2E1 (gene 1571); in [2]; in [3]). For the same compound, the result (in assay [4]; in [5]; with CYP3A5 (gene 1577); in [6]) was inactive.
For the compound `C[C@@H]1C[C@@H]([C@H](O)CC2CC(=O)NC(=O)C2)C(=O)[C@@H](C)C1`, the result in assay [3] was inactive. For the same compound, the AC50 in [4] is 91.8 µM (active); in assay [5] it was 10.8 µM (active); in assay [6] it was 13.2 µM (active).
`O=C(O)C(Cl)(Cl)Cl`: the call (in assay [1]; with CYP2C8 (gene 1558); with CYP2C9 (gene 1559); in the assay with CYP2E1 (gene 1571); in assay [2]; in assay [3]) was inactive. The outcome (in [4]; in [5]; with CYP3A5 (gene 1577); in assay [6]) was inactive.
As for `O=C1C2(Cl)C3(Cl)C4(Cl)C(Cl)(Cl)C5(Cl)C3(Cl)C1(Cl)C5(Cl)C24Cl` (centres undefined), the AC50 in assay [1] is 26.4 µM (active); in the assay with CYP2C8 (gene 1558), 25.2 µM (active); with CYP2C9 (gene 1559), 94.1 µM (active); with CYP2E1 (gene 1571) it was 13.2 µM (active); in [3], 89.4 µM (active); in assay [4], 95.5 µM (active). Moreover, the AC50 in assay [5] was 91.3 µM (active); with CYP3A5 (gene 1577) it was 92.4 µM (active); in assay [6] it was 93.5 µM (active). Also, the result in assay [2] was inactive.
As to `CC(C)(C)c1cc(O)ccc1O`, the result (in assay [1]; with CYP2C8 (gene 1558); with CYP2C9 (gene 1559); in the assay with CYP2E1 (gene 1571); in [2]; in assay [3]) was inactive. Besides, the outcome (in assay [4]; in assay [5]; in the assay with CYP3A5 (gene 1577); in [6]) was inactive.
On to `Cn1sc(Cl)cc1=O`, for which the result (in assay [1]; with CYP2C8 (gene 1558); in the assay with CYP2C9 (gene 1559); with CYP2E1 (gene 1571); in assay [2]; in assay [3]) was inactive. Also, the call (in [4]; in assay [5]; with CYP3A5 (gene 1577); in [6]) was inactive.
For the compound `CC(C)(C)CC(C)(C)c1ccc(O)cc1`, the outcome (in assay [1]; with CYP2C8 (gene 1558); with CYP2C9 (gene 1559); in [2]; in assay [3]; in [4]) was inactive. The compound was called inactive (in assay [5]; with CYP3A5 (gene 1577); in assay [6]). The AC50 in the assay with CYP2E1 (gene 1571) is 26.5 µM (active).
Take `Cc1ccccc1N`: the compound was classed as inactive (in assay [1]; in the assay with CYP2C8 (gene 1558); with CYP2C9 (gene 1559); with CYP2E1 (gene 1571); in assay [2]; in [3]). The compound was called inactive (in [4]; in assay [5]; with CYP3A5 (gene 1577); in assay [6]).
